# Source: the supplement of paper PMC11417369
# Whole data set: some 25,000 sequences, median “ln(normalized median fluorescence intensity)” near 9.3, cut for the highest 2% near 10. The sample holds the highest values, similar sequences and a random draw of the others, so the mix is not that of the screen.
# Test system: PF3D7_0420300 AP2 domain 1 (GST-tagged)
# Experiment: gcPBM binding intensity (ln(normalized median fluorescence intensity)); higher = stronger DNA binding
# How it was run: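 The binding buffer was 1× PBS containing 1% milk, 0.2 mg/ml BSA, 0.5% salmon testes DNA and 0.03% Triton X-100. In it, GST-tagged P. falciparum DNA-binding domains expressed in E. coli were applied for 1 h to an Agilent 4 × 180k array of primer-extended double-stranded 36-bp intergenic genomic probes plus negative controls. Binding intensity, read with Alexa488 anti-GST antibody and a 488 nm scan, is the highest Masliner-normalised natural-log median intensity across replicate spots of either probe orientation.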
row,Sequence,gcPBM binding intensity (ln)
1,GTGTTTTTATGTGAATGTACATATTTACTATCACAC [XGTACX_site2388],9.56
2,AAAAAAAAAAAACATACACACACATATATATATATA [CACACA_site8452],9.9
3,AACAAACACAGACACACACACACACTAATATGATTA [CACACA_site8770],10.2
4,TTATTAACCTAAATTAGTACATATAATATAAAAAAT [XGTACX_site8661],9.18
5,ATATATTTTATTCCTATATATATATATATATATATA [GTGCAC_negctrl_site556],9.27
6,TAAATAATGTAAAAAACATCATCAAAATGTTAATTA [CACACA_negctrl_site1768],9.09
7,AGAAAGAAAGAATACACACACACATATATAAATATC [CACACA_site7716],10.2
8,CAATCAAAGAAACACACACACACCTAAACATAAAAG [CACACA_site2756],10.2
9,ATGTTGTACAAACACACACACAAAAAAAAAATAAAA [CACACA_site2406],9.89
10,CATATACATAAACACACACACACATAAATAAATATA [CACACA_site4864],10.2
11,TAAAGAAATAAATACATACACACATATATATATATA [CACACA_site3363],9.46
12,AGCACGCACAGACACACACACATATTTATATTTATA [CACACA_site6291],9.94
13,TAATAATACCCAAGCACACACACACCCATATATATA [CACACA_site4831],10
14,AATTAACAAAAACACACACACACACCGACAAAAAAA [CACACA_site4444],10.3
15,TTCTTAAATGTAAATGTATATGTATTAAAAAGAGAA [TGCATGCA_negctrl_site597],9.1
16,TTGTATATACTATACACACACATACATACATACATA [CACACA_site814],9.85
17,AGTATACATATATATACACACACATATATATATATA [CACACA_site7883],9.61
18,TCTTCTTAACCAACTATGAAAAGGAAAAATATAACA [GTGCAC_negctrl_site565],9.06
19,ATAAAGCACACCGACACACACATATATATATATATA [CACACA_site1047],9.8

row,Sequence,gcPBM binding intensity (ln)
1,GTACTTGTATTATGCACACATATAATTAAACATATA [CACACA_site3312],9.41
2,ATCAGTCGGCAGGACAGTACACAGTAGCCAGAAAAT [XGTACX_site2550],9.49
3,AAAAAAAAGAAAAACACACACATATATATATAGAAT [CACACA_site1006],10.2
4,AAAAAATTAAAAATCACACATAAATATATATAAAAA [CACACA_site4192],9.48
5,CACACGCACAGACACACACACACACGGATATAAATA [CACACA_site6301],10.2
6,AGATATAAGAAAAGCACACACACACCCAAAAAAAAA [CACACA_site2826],10.2
7,GTATAATATGAACACACACACACACGCAAAAAAAAA [CACACA_site7036],10.1
8,GATAAAATAAAAGTGGGTACTTAAATATATATATAA [XGTACX_site8457],9.28
9,TGTAGTCTGGAGAAAAGTACATAGTATCTGGTAGCT [XGTACX_site2031],9.32
10,ATATTGTAAGTAAACACACACACATCTATAGGTATA [CACACA_site6462],9.96
11,CTTGTCATTTGGCACACACACATGTATAGGTTATTA [CACACA_site5656],9.9
12,AAAAAAAAAAAACACACACACAAAATAAACAAACAA [CACACA_site2721],10.3
13,CAAACAAACGGACACACACACACACCCAAAAATGAT [CACACA_site5363],10.1
14,TTTGGCTAGTCAAGTTGTACAAAAAAAAAAAAAAAA [XGTACX_site8382],8.58
15,TTGTTCCACAAAAATTTAGTCAAAAAAAAATAAAAA [TGCATGCA_negctrl_site546],8.79
16,ACCTATTTCAAACACACACACACACTAGCAAACATA [CACACA_site4695],10.3
17,CACAAAAATAAACACACACACATATATATATATATA [CACACA_site4704],9.75
18,TATATTGCCCTTCACACACACACATATATATATATA [CACACA_site2492],10.3
19,CATACACATAGACACACACACATATATACCTATATA [CACACA_site6644],10.1

row,Sequence,gcPBM binding intensity (ln)
1,AAAAACTATTGTAGGACACACAAAATTCCAATTTTA [CACACA_site1701],9.41
2,TAAAAATAGTATACAACACACGAGGGAAAATAAAGT [CACACA_site3837],10.2
3,AAAAAGAAAAAACTTACACACATATATACCCCCATG [CACACA_site4463],10.2
4,AAAATAAAATAAAACACAAAAAAATAAAACAAAATA [CACACA_negctrl_site16],9.8
5,AAAAAAAAAGTATTATGTACATAAAAATAAAAAAAT [XGTACX_site4166],9.42
6,AACACCCAAAAACACACACACATACATACATACATA [CACACA_site4411],9.98
7,TATATATAGAAACACACACACACCAAAGCGTAGCGC [CACACA_site62],10
8,CACAAAAAGAAACACACACACATATATATATATATA [CACACA_site999],9.73
9,ATGTATATGCAAACATGTACATATATAAACATATAT [XGTACX_site4159],9.16
10,CACACCCACCAACACACACACAAAAAAAAAAAGAAA [CACACA_site500],9.59
11,ATTTCTCTATCGTAATGTACAAAAAAAAGGAAAAAA [XGTACX_site1323],9
12,TAATATGAAATGTGTACACACGCACCCACAAAAAAA [CACACA_site8949],9.74
13,ATATATATTTATATATGTACATATTTTTGTGTATTT [XGTACX_site1183],9.55
14,TTTACAAAAAATTATACACACACGTACAGATAAATA [CACACA_site4678],9.89
15,TAAACATACCTATACACACACACACGCACACGCACA [CACACA_site6372],10.3
16,CATACACCCAGACACACACACATATATATATATATA [CACACA_site634],9.94
17,AATTTTTATACGGATACACACAAAAAAAAATAAAAA [CACACA_site897],9.53
18,GCCAAAAGGATATGCACACACACACCCATATATATA [CACACA_site2198],10.2
